G9a block – qHTS Assay for Inhibitors of Histone Lysine Methyltransferase G9a. Histone-lysine N-methyltransferase EHMT2 (Homo sapiens), Q96KQ7. G9a H3K9 monomethylation, AlphaScreen, 2 h. Potency, µM (top dose mostly 102 µM), most hits filed as inhibitors. 8.8% of 350,000 active; also: nearly all actives have a fitted effect of over 75% in size
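Enzyme 20 nM + cpd, 15 min RT; add b-H3K9 pep 500 nM / SAM 20 uM; 2 h RT; anti-H3K9me1 Ab 0.5 ug/mL + SA donor / anti-rabbit acceptor beads 20 ug/mL each, 10 min; AlphaScreen read.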
Sfp PPTase inh – qHTS Assay for Inhibitors of Bacillus subtilis Sfp phosphopantetheinyl transferase (PPTase) | 4'-phosphopantetheinyl transferase ffp (Bacillus subtilis), Q9F4F7 | Biochemical Sfp PPTase activity, qHTS | Potency, µM, hits mostly inhibitors | 3.5% of 310,000 active | AID 1490, 2009;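 also: the enzyme is Sfp with the accession as filed and its product quenches rhodamine fluorescence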
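Fluorescence-quenching assay with 15 nM Sfp, 5 uM rhodamine-CoA and 12.5 uM BHQ-2-labelled ybbR peptide in pH 7.6 Hepes/MgCl2 buffer. Enzyme was pre-incubated with compound for 15 min at room temperature. Rate was taken from the 30-min fluorescence change (525/598 nm).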
ALOX12 inh – Primary qHTS assay for inhibitors of human arachidonate 12S-lipoxygenase (ALOX12): Round 2; purified 12hLO, xylenol orange hydroperoxide absorbance; Polyunsaturated fatty acid lipoxygenase ALOX12 (Homo sapiens), P18054; Potency, µM (doses to about 108 µM), usual class: inhibitors; 1.1% of 580,000 active; AID 1671190, 2021
Target sequence (P18054 whole entry, looked up): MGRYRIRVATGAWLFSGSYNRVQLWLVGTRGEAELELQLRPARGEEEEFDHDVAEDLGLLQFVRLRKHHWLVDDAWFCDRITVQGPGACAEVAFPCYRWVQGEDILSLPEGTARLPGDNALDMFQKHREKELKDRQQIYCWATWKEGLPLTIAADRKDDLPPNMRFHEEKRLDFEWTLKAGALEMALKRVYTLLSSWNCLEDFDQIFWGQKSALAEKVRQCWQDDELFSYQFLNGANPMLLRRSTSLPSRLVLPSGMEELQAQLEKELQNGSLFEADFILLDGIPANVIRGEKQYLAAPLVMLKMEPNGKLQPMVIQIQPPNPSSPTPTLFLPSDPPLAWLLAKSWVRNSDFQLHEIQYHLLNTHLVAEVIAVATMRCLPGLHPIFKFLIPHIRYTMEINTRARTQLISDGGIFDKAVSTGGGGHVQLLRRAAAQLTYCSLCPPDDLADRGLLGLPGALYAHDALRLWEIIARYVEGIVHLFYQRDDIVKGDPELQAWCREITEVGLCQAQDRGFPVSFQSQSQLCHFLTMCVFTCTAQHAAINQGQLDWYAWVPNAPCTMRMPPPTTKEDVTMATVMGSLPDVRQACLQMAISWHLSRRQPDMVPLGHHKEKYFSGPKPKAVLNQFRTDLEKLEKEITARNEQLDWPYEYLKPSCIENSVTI
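Purified human 12hLO at 150 nM in 25 mM Hepes, 0.01% Triton X-100, pH 7.0, preincubated 15 min at room temperature with compound. Reaction started with 40 uM arachidonic acid, 30 min at room temperature. Hydroperoxide measured by Fe-xylenol orange, 573/405 nm absorbance ratio.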
VDR inh – Inhibitors of the vitamin D receptor (VDR): qHTS; 0.93% of 400,000 active; Vitamin D3 receptor (Homo sapiens), P11473; VDR-SRC2-3 peptide fluorescence polarization, 2 h; Potency, µM, actives largely listed as inhibitors; AID 504847, 2011
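Compounds are added to VDR with labelled SRC2-3 coactivator peptide and held 2 h at room temperature. Inhibition of the VDR–peptide interaction is then read as a change in fluorescence polarization.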
Glioma ERSR ind – qHTS for Inducers of the Endoplasmic Reticulum Stress Response (ERSR) in Human Glioma: qHTS; Potency, µM, hits mostly activators; 0.02% of 420,000 active; U87-MG GRP78 promoter luciferase reporter, 16 h; AID 602332, 2012; also: series mostly up to about 76 µM; nearly all actives have a fitted effect of over 35% in size
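Stably transfected U87-MG human glioma cells carrying a GRP78-based luminescent sensor were seeded at 1000 cells/well, pin-dosed with compounds and incubated 16 h. Luciferase reagent was then added, and end-point luminescence was read after 10 min at room temperature.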
Of the large screens only hits and unclear results are named; the others gave an inactive call; ! = a repeat was not active. This is one part of a sample in which hits are shown more often than they occur. Calls follow the shape of the dose curve; as a rule, active = well fitted curve in the direction sought with a large enough effect; inconclusive = small, poorly fitted or top-dose-only effect, or another doubt; inactive = no such curve, though single readings can be large; an effect the other way counts as inactive or inconclusive.

Cc1ccccc1-n1c(O)cc(=O)[nH]c1=S	G9a block 45µM, Sfp PPTase inh 56µM
Cc1ccc(Nc2nnc(SCC3CCCCO3)s2)cc1 (configuration not stated)	G9a block 40µM
COC(=O)c1cc2oc(C)cc2n1Cc1c(C)cc(C)cc1C	G9a block 4µM, ALOX12 inh inconclusive (no result: Sfp PPTase inh)
O=C(Nc1ccc2c(c1)OCO2)c1ccccn1	G9a block 1.6µM, ALOX12 inh 5.6µM (no result: Sfp PPTase inh)
O=c1cnc(-c2ccc(Cl)cc2)cn1O	ALOX12 inh 50.1µM
Cn1nccc1CN1CCC2(C1)C(=O)N(c1ccccc1)c1ccccc12 (configuration not stated)	none (no result: G9a block, Sfp PPTase inh, VDR inh, Glioma ERSR ind)
COc1cc(/C=C2/C(=O)NN(c3ccc(Cl)cc3)C2=O)cc(OC)c1O	G9a block inconclusive, VDR inh inconclusive
COc1ccc(Nc2nc(C)c(NC(=O)c3cccc(C)c3)c(Nc3ccc(OC)cc3)n2)cc1	ALOX12 inh 35µM (no result: G9a block, Sfp PPTase inh, VDR inh, Glioma ERSR ind)
C/C=C/Cn1c(N(C)Cc2ccccc2)nc2c1c(=O)[nH]c(=O)n2C	G9a block 50.1µM
CCN1CCN(CC(=O)Nc2ccc(OC(F)(F)F)cc2)CC1	G9a block inconclusive, Sfp PPTase inh inconclusive, ALOX12 inh 0.5µM
CN(C)C(CNC(=O)c1cc(-c2ccco2)nc2ccccc12)c1ccccc1 (configuration not stated)	ALOX12 inh 10µM (no result: G9a block, Sfp PPTase inh)
CCCCC12CN3CC(C)(CN(C1)C(=O)c1ccccc1C3=O)C2=O	none (no result: G9a block, Sfp PPTase inh, VDR inh, Glioma ERSR ind)
CC(C)Sc1nnc(COc2ccc(Cl)cc2)n1C	none (no result: G9a block, Sfp PPTase inh, VDR inh, Glioma ERSR ind)
CCOc1cccc(NC(=O)c2ccc(C)cc2)c1	none (no result: G9a block, Sfp PPTase inh, VDR inh, Glioma ERSR ind)
Cc1ccc(C(=O)NC(=S)N2CCN(C)CC2)cc1Br	G9a block 45µM, ALOX12 inh inconclusive
C[n+]1ccc(/C=C/c2ccccc2O)c2ccccc21	G9a block 25µM, ALOX12 inh inconclusive
O=C(c1cc(=O)c2ccccc2o1)N(Cc1cccc(Cl)c1)c1ccccn1	none (no result: G9a block, Sfp PPTase inh, VDR inh, Glioma ERSR ind)
COC(=O)c1cc2oc(C)cc2n1CC(=O)Nc1ccc(C)c(C)c1	G9a block inconclusive
COc1cccc(/C=C(/CCC(=O)O)c2nc3ccccc3s2)c1	none (no result: G9a block, Sfp PPTase inh, VDR inh, Glioma ERSR ind)
CNC(=S)N/N=C/c1cc(C)n(-c2ccc(Cl)c(Cl)c2)c1C	G9a block 45µM, ALOX12 inh inconclusive
CSCCC(NC(=O)c1cccc(S(=O)(=O)N2CCOCC2)c1)C(=O)Nc1cccc(C)c1 (configuration not stated)	G9a block 10µM
O=C1Nc2ccccc2CC12CCN(Cc1ccc(OC(F)(F)F)cc1)CC2	none (no result: G9a block, Sfp PPTase inh, VDR inh, Glioma ERSR ind)
COc1ccc(C(=O)N2CCN(C(=O)Cc3cc(OC)c(OC)c(OC)c3)CC2)cc1	none (no result: G9a block, Sfp PPTase inh, VDR inh, Glioma ERSR ind)
Nc1nc(SCc2nnc(SCC(=O)O)n2-c2ccccc2)nc2sc3c(c12)CCCC3	G9a block 79.4µM
O=C(NC1CCN(C(=O)c2cc(-c3ccccc3)nc3ccccc23)CC1)c1ccccc1	none (no result: G9a block, Sfp PPTase inh, VDR inh, Glioma ERSR ind)
O=c1oc(-c2ccc(O)c(O)c2)cc2cc(O)cc(O)c12	ALOX12 inh 2.5µM, Glioma ERSR ind inconclusive (no result: G9a block, Sfp PPTase inh)
CCCn1nc(C(=O)N(C)Cc2cccc(OC)c2)c2ccccc2c1=O	none (no result: G9a block, Sfp PPTase inh, VDR inh, Glioma ERSR ind)
O=C1O[C@H](CN2CCOCC2)CN1/N=C\c1ccc([N+](=O)[O-])o1	VDR inh 28µM (no result: ALOX12 inh)
COc1ccc(Nc2nc3ccccc3nc2NS(=O)(=O)c2ccc(Cl)s2)c(OC)c1	none (no result: G9a block, Sfp PPTase inh, VDR inh, Glioma ERSR ind)
O=C(Nc1ccc(F)c(Cl)c1)N1Cc2cccn2-c2ccccc21	none (no result: G9a block, Sfp PPTase inh, VDR inh, Glioma ERSR ind)
Cc1ccc2c(C)c(C(=O)Nc3ccc(S(=O)(=O)Nc4onc(C)c4C)cc3)oc2c1	G9a block 70.8µM
COC(=O)[C@@]1(Cc2ccc(F)cc2)[C@H]2c3cc(C(=O)N4CCCC4)n(CCc4c[nH]c5ccc(OC)cc45)c3C[C@H]2CN1C(=O)c1ccccc1	G9a block 40µM (no result: VDR inh, Glioma ERSR ind)
O=C(CSc1nnc(-c2cccnc2)n1-c1ccccc1)Nc1ccc(Cl)cn1	none (no result: G9a block, Sfp PPTase inh, VDR inh, Glioma ERSR ind)
COc1cc(OC)c(OC)cc1CNC1CCCCCC1	G9a block 7.9µM, Sfp PPTase inh inconclusive, ALOX12 inh inconclusive
Cc1ccc(C)c(N=Cc2cc3c(cc2[N+](=O)[O-])OCO3)c1	G9a block inconclusive, Sfp PPTase inh inconclusive, ALOX12 inh inconclusive, VDR inh 79µM
O=C(O)c1ccccc1NCc1ccncc1	G9a block 40µM
COCC(C)n1c(C)cc(C(=O)CSc2nnc(-c3ccoc3C)n2-c2ccccc2)c1C (configuration not stated)	none (no result: G9a block, Sfp PPTase inh, VDR inh, Glioma ERSR ind)
O=C1CSC(=S)N1N=Cc1ccc(Cl)cc1Cl	ALOX12 inh 35µM, VDR inh inconclusive (no result: G9a block, Sfp PPTase inh)
Cc1ccc(C(=O)c2cc(C)sc2NC(=O)CN2CCN(C(=O)c3ccco3)CC2)cc1	G9a block 32µM, Sfp PPTase inh inconclusive, ALOX12 inh inconclusive
O=C(c1ccc(Cl)cc1)C(CN1CCCCCC1)c1ccccc1 (configuration not stated)	none (no result: G9a block, Sfp PPTase inh, VDR inh, Glioma ERSR ind)
Cn1cc(C(=O)NC2CCN(Cc3nnc(C(C)(C)C)o3)CC2)cn1	none (no result: G9a block, Sfp PPTase inh, VDR inh, Glioma ERSR ind)
CN(C)c1ccc(-c2nn3c(-c4ccc(Cl)cc4)nnc3s2)cc1	none
O=[N+]([O-])c1ccc(C2CN=C(Nc3ccccc3)S2)cc1 (configuration not stated)	G9a block 45µM
O=C(Nc1ccc2[nH]c(=S)sc2c1)Nc1ccccc1F	G9a block 45µM, Sfp PPTase inh inconclusive, ALOX12 inh 14µM, VDR inh inconclusive
c1ccc(Nc2nc(NCC3CCCO3)c3ccccc3n2)cc1 (configuration not stated)	Sfp PPTase inh inconclusive, ALOX12 inh 44.7µM
C/C=C(\C)CN1CCN(c2ccc(C)cc2)CC1	G9a block 10µM, ALOX12 inh inconclusive
O=c1[nH]cc(Cc2ccccc2)c(=O)[nH]1	ALOX12 inh inconclusive (no result: G9a block, Sfp PPTase inh, VDR inh)
C[N+]1(CCn2ccc3ccccc32)CCCCC1	G9a block 50µM, ALOX12 inh inconclusive
COc1cccc(NC(=O)N2CCC(c3cc(-c4cccc(C)c4)n[nH]3)CC2)c1	none (no result: G9a block, Sfp PPTase inh, VDR inh, Glioma ERSR ind)
CCOC(=O)c1c(-c2ccc(C)cc2)csc1NC(=O)CCN1CC(C)OC(C)C1 (configuration not stated)	G9a block inconclusive, Sfp PPTase inh 15.8µM, ALOX12 inh inconclusive
O=C(N=C1N=C2C=CC(Br)=CN2Cc2ccccc21)c1ccc([N+](=O)[O-])cc1[N+](=O)[O-]	G9a block 50µM, Glioma ERSR ind inconclusive
COc1ccc(Br)cc1CN1CCCCCCC1	G9a block 2.8µM, Sfp PPTase inh inconclusive, ALOX12 inh inconclusive
Cc1cc2oc3c(c(=O)c2cc1C)C(c1ccc(C(C)C)cc1)N(CCCN1CCOCC1)C3=O (configuration not stated)	G9a block 50µM
COc1ccc(NC(=O)c2ccc(-c3ccccc3C(F)(F)F)o2)cc1	G9a block 71µM

Screening data (PubChem BioAssay)
